HEK293 tox = cytotoxicity counter-screen for GLP-1 receptor inverse agonists | HEK293 cAMP-luciferase reporter cells, luminescence, 24 h | Potency, µM (titrated, usually from 38.3 µM), usual class: inhibitors | 0.13% of 410,000 active | AID 624418;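 further: loss of luciferase light is scored as toxicity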
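Step one: seed cells (200 cells/uL, DMEM with 10% Nu serum, 1% pen-strep). Step two: 12-hour incubation at 37 deg C. Step three: pin 23 nL compound, incubate 24 hr. Step four: add luciferase reagent, read luminescence 12 min later.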
GLP1R inv ag = acts as inverse agonist at human GLP-1 receptor; P43220; HEK293 GLP-1R CRE-luciferase, luminescence, 24 h; GLP-1R form is constitutively active; Potency, µM (top dose mostly 38.3 µM), usual class: inhibitors; 1.6% of 410,000 active; further: nearly all actives have a fitted effect of over 55% in size
Target sequence (P43220 whole entry, looked up): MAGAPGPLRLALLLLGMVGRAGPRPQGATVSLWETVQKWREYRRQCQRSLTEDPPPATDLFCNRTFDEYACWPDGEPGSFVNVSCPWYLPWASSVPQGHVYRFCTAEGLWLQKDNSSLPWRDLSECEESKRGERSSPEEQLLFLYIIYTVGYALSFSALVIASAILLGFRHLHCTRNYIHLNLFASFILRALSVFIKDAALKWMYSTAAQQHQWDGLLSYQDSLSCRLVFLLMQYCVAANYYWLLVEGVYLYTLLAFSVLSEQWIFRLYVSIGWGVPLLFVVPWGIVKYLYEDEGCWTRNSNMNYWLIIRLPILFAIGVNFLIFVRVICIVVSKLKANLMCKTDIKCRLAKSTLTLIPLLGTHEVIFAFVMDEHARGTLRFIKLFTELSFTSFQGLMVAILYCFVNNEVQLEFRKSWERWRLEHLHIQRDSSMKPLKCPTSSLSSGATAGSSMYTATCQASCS
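HEK293 cells stably co-expressing constitutively active GLP-1R and a cAMP-responsive luciferase reporter were seeded in DMEM with 10% Nu serum, given compounds after 12 h, and incubated 24 h at 37 deg C. Luminescence was then read.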
Pin1 inh = blocks the human prolyl isomerase Pin1 | Q13526 | Pin1 FP peptide displacement, HiFluor488, 10 min | Potency, µM (titrated, usually from 115 µM), usual class: inhibitors | 0.009% of 390,000 active | AID 504891; active means well fitted inhibition curve with a large enough effect in the polarisation, with a control signal flat, not every such curve was filed as active; inconclusive means small, poorly fitted or top-dose-only effect, or effect the other way, or a change in a side signal; inactive means no such curve, though single readings can be large or run the other way; the % refers to the polarisation
Target sequence (Q13526 whole entry, looked up): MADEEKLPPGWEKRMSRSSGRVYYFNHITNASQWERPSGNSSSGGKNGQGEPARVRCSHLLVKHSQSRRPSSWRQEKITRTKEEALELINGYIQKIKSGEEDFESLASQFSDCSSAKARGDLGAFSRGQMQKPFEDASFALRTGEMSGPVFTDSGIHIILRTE
Tb PFK inh = T. brucei PFK enzyme inhibition; O15648; T. brucei PFK, ADP-Glo luminescence; Potency, µM (doses to about 57.5 µM), most hits filed as inhibitors; 0.17% of 330,000 active; AID 485367; further: nearly all actives have a fitted effect of over 60% in size
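Luminescent ADP detection (ADP-Glo, two-step: ATP depletion then ADP-to-ATP conversion for luciferase) reported PFK activity after 45 min room-temperature reaction of 1.25 nM enzyme with 0.5 mM F6P and 0.1 mM ATP at pH 8.0.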
GLP1R ag = activates the human GLP-1 receptor. Potency, µM (highest dose often 45.6 µM), usual class: activators. 0.007% of 380,000 active. HEK293 GLP-1R CRE-luciferase, luminescence, 4-6 h; cells express a hypersensitive GLP-1R form. AID 624172
Tb PGK inh = blocks T. brucei phosphoglycerate kinase; Potency, µM (highest dose often 57.5 µM), most hits filed as inhibitors; AID 602233; PGK/GAPDH coupled, Kinase-Glo luminescence, 60 min; 0.043% of 380,000 active; further: nearly all actives have a fitted effect of over 60% in size
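Luminescent ATP detection (Kinase-Glo Plus) follows a 60-minute room-temperature incubation, with wells lacking PGK as controls. Buffer: 100 mM TEA (pH 7.6), 5 mM MgCl2, 0.01% Tween-20. Coupling enzyme GAPDH (100 nM final) supplies unstable 1,3-BPG in-well.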
Each line names hits and unclear results; the compound was inactive in the other large screens. Rows were chosen to be rich in hits. Some 1.8% of all compounds tested hit in one or more screens of this group. Unless noted, the call rests on the fitted dose curve; in most records, active means well fitted curve in the direction sought with a large enough effect; inconclusive means small, poorly fitted or top-dose-only effect, or another doubt; inactive means no such curve, though single readings can be large; an effect the other way counts as inactive or inconclusive.

CCN(CC)C(=O)c1ccc2nc(-c3ccccc3)c(-c3ccccc3)nc2c1	GLP1R inv ag 5.01µM
CCc1ccc2occ(CC(=O)Nc3ccc(OC)c(Cl)c3)c2c1	GLP1R inv ag inconclusive (no result: Tb PFK inh, GLP1R ag, Tb PGK inh)
CCNC(=S)N/N=C/c1cccc(OCc2c(F)cccc2Cl)c1	HEK293 tox inconclusive, GLP1R inv ag 10µM
O=C(CCc1ccccc1)Nc1ncnc2c1C(c1ccccc1)c1c(ccc3ccccc13)O2 (stereo not given)	none (no result: HEK293 tox, GLP1R inv ag, Tb PFK inh, GLP1R ag, Tb PGK inh)
CCS(=O)(=O)c1ccc(N=Nc2ccc(O)c3ncccc23)c(OC)c1	HEK293 tox inconclusive
Cc1ccc(N(C)S(=O)(=O)c2cccc(C(=O)NC3CC(C)(C)NC(C)(C)C3)c2)cc1	GLP1R inv ag 11µM
CN(CC(=O)Nc1ccc(F)cc1)C(=O)c1cn(-c2ccccc2)nc1-c1cccs1	GLP1R inv ag inconclusive
CCOC(=O)c1ccc(N2C(=O)[C@@H](c3ccccc3)[C@H]2c2ccccc2)cc1	GLP1R inv ag 5.01µM
O=C(c1cccc(-c2ccco2)c1)N1CCCC(N2CCN(c3ccc(F)cc3)CC2)C1 (stereo not given)	GLP1R inv ag 10µM
Cc1nc(N)nc(N)c1CCCc1ccc(Cl)c(Cl)c1	GLP1R inv ag 7.08µM, Pin1 inh inconclusive (no result: Tb PFK inh)
CN(C)S(=O)(=O)c1ccc2c(c1)N(CC(=O)NCc1ccccc1)C(=O)C1CCCCN21 (stereo not given)	none (no result: Tb PFK inh, GLP1R ag)
CN(C)C(CNC(=O)c1ccc(Br)cc1)c1ccco1 (stereo not given)	none
Cc1cc(C=O)c(C)n1-c1cc(C(=O)O)cc(C(=O)O)c1	Tb PFK inh inconclusive, Tb PGK inh 10µM
CCOc1ccccc1C(=O)N1CCCCC1CCN1CCOCC1 (stereo not given)	none (no result: Tb PFK inh, GLP1R ag)
Cc1ccc2nc(Cl)c3cc(C(=O)N(C)C4CCCCC4)sc3c2c1	none (no result: Tb PFK inh, GLP1R ag)
CCCCc1nn2c(C)c(-c3ccc(OCC)cc3)nc2s1	GLP1R inv ag 10µM (no result: Tb PFK inh, GLP1R ag)
O=C(NC1CCCCC1)N1CCN(C(c2ccccc2)c2ccccc2)CC1	GLP1R inv ag 3.98µM (no result: Tb PGK inh)
Cc1ncoc1C(=O)NC1CCCc2c1cnn2-c1ccc(C(C)(C)C)cc1 (stereo not given)	GLP1R inv ag 5.01µM
CC(=O)c1c(C)[nH]c(C(=O)Nc2nc(C)cs2)c1C	GLP1R inv ag 2.2µM
O=C(c1ccccc1)C1CN(c2ccccc2)CC1c1ccc(Cl)cc1 (stereo not given)	none
Cc1ccc2oc(=O)n(CCCOc3ccccc3Cl)c2c1	none (no result: Tb PFK inh, GLP1R ag)
CCCCCOc1ccc(Cn2c(=O)oc3ccccc32)cc1	none (no result: Tb PFK inh, GLP1R ag)
O=C(N1CCOCC1)N1CCN(C(c2ccccc2)c2ccccc2)CC1	none
COc1ccc(OC)c(NC(=O)c2c(N3CCCC3=O)c3cc(OC)ccc3n2C)c1	none (no result: Tb PFK inh)
CC(=O)Oc1ccc2ccccc2c1C(NC(=O)Cc1ccccc1)c1ccccc1Cl (stereo not given)	HEK293 tox inconclusive, GLP1R inv ag 5.62µM
CSCC[C@H](NC(=O)N1CCn2c1nc1ccccc12)C(=O)NCc1ccc(F)cc1	GLP1R inv ag inconclusive
COc1ccc(CN2C[C@H](Cc3ccccc3)[C@@H](CC(=O)Nc3ccccc3)C2=O)cc1	GLP1R inv ag 8.9µM
O=C(CNC(=S)N(Cc1ccccc1)Cc1cccs1)NCc1ccc(F)cc1	GLP1R inv ag 2.82µM
C[C@@H](CSc1ccc(Br)cc1)CN1CC[C@H](C(C)(C)C)CCC1=O	GLP1R inv ag inconclusive
CC(C)S(=O)(=O)c1oc(-c2cccs2)nc1S(=O)(=O)c1ccc(F)cc1	HEK293 tox 10µM, GLP1R inv ag inconclusive (no result: Tb PFK inh, GLP1R ag)
CC1CCN(c2nc3c(S(=O)(=O)c4cccc(Cl)c4)nnn3c3ccsc23)CC1	none (no result: Tb PFK inh, GLP1R ag)
CC(C)(C)C(=O)Nc1c(C(=O)N2CCN(c3ccc(F)cc3)CC2)oc2ccccc12	GLP1R inv ag inconclusive (no result: Tb PFK inh)
O=C(Cc1nnc(-c2cc3ccccc3[nH]2)o1)Nc1cc(C(F)(F)F)ccc1Cl	none (no result: HEK293 tox, GLP1R inv ag, Tb PFK inh, GLP1R ag, Tb PGK inh)
COC(=O)N/N=C/c1cn(CC(C)COc2ccccc2)c2ccccc12 (stereo not given)	GLP1R inv ag 10µM, Pin1 inh inconclusive
CC(C)c1nc(Nc2nc3ccccc3o2)nc2c1CCCC2	none (no result: HEK293 tox, GLP1R inv ag, Tb PFK inh, GLP1R ag, Tb PGK inh)
COc1ccccc1N1CCN(C(=O)c2ccc3c(c2)CCN3S(=O)(=O)c2ccccc2)CC1	GLP1R inv ag 7.9µM
Cc1ccc(S(=O)(=O)c2ccc([N+](=O)[O-])cn2)cc1	HEK293 tox inconclusive, GLP1R inv ag 7.94µM, Tb PFK inh inconclusive
COc1cc(NC(=O)[C@@H](NC(=O)N2CCn3c2nc2ccccc23)C(C)C)cc(OC)c1	HEK293 tox inconclusive, GLP1R inv ag 10µM
O=C(N/N=C\c1cccc(Cl)c1)c1ccc(Cn2cc(Br)c([N+](=O)[O-])n2)o1	GLP1R inv ag inconclusive
COc1ccc(-n2nc3c(N4CCC(C(=O)NCC(C)c5ccccc5)CC4)nnc(C)c3c2C)cc1 (stereo not given)	HEK293 tox inconclusive, GLP1R inv ag 10µM, Pin1 inh inconclusive
O=S(=O)(c1cccs1)N1CN(Cc2cccs2)c2nc3ccccc3nc21	GLP1R inv ag 10µM
C=C[C@@H]1c2ccccc2N(S(=O)(=O)c2ccc(C)cc2)[C@H](c2ccccc2)C1(C#N)C#N	GLP1R inv ag 3.55µM
CCC(=O)NC(c1ccccc1)c1c(OC(C)=O)ccc2ccccc12 (stereo not given)	GLP1R inv ag inconclusive
CCN(CC)c1ccc2cc(S(=O)(=O)c3ccc(Cl)cc3)c(=O)oc2c1	GLP1R inv ag 10µM, Pin1 inh inconclusive
CCN(CC)CCN(Cc1cc2cc(C)ccc2[nH]c1=O)C(=O)Nc1ccccc1OC	HEK293 tox inconclusive, GLP1R inv ag 13µM
Cc1ccc2nc(-c3ccc(NC(=O)C4CCCO4)cc3)[nH]c2c1 (stereo not given)	GLP1R inv ag 7.94µM
COc1ccc(Cl)cc1NC(=O)N1CCN(Cc2cc(=O)n3nc(-c4ccccc4)sc3n2)CC1	none (no result: Tb PFK inh, GLP1R ag)
CN1CCN(c2ccc(S(=O)(=O)N3CCCCC3)cc2NC(=O)/C=C/c2ccc(OC(F)F)cc2)CC1	HEK293 tox inconclusive, GLP1R inv ag inconclusive
Cc1ccc(OCC(=O)Nc2ccc(S(=O)(=O)N(Cc3ccccc3)c3ccccc3)cc2)cc1	none (no result: Tb PFK inh, GLP1R ag)
COc1ccc(/C=N/NC(=O)c2cc(C34CC5CC(CC(C5)C3)C4)[nH]n2)cc1OC	none
CCOC(=O)c1cc(-c2ccccc2)n(CCC(=O)Nc2ccc(C(F)(F)F)cc2)c1C	HEK293 tox inconclusive, GLP1R inv ag 7.08µM (no result: Tb PFK inh, GLP1R ag)
CCOC(=O)C1CCCN(c2c(C(=O)c3ccc(C)cc3)cnc3ccc(OCC)cc23)C1 (stereo not given)	Pin1 inh inconclusive (no result: Tb PFK inh, GLP1R ag)
Cc1cc(C)cc(-n2ncc3c2CCCC3NC(=O)c2cc(C)oc2C)c1 (stereo not given)	GLP1R inv ag 12.6µM

High-throughput results (PubChem BioAssay)
